{"source": "PubChem BioAssay (Tox21)", "note": "Records with an inconclusive call do not appear. A call without a number means that no potency is given here. Activity calls are given as the source filed them. Calls come from the whole dose curve; as a rule, active = well fitted cell-killing curve with a large enough effect in the repeat runs; inconclusive = weak or mixed curves, or effect the other way; inactive = flat fitted curve, though single readings scatter. Potency is the fitted concentration of half-maximal effect.", "data": [{"experiment": "qHTS RealTime-Glo MT Cell Viability Assay in HepG2 cells - 40 hour (AID 1224870); note: nearly all actives have a fitted effect of over 50% in size", "settings": "RealTime-Glo luminescence; series mostly up to 76.8 µM", "excerpt": "National Center for Advancing Translational Sciences [NCATS]\nNIH Chemical Genomics Center [NCGC]\nU.S. Environmental Protection Agency [EPA]\nNational Institutes of Environmental Health Sciences [NIEHS]\nNational Toxicology Program [NTP]\nU.S. Food and Drug Administration [FDA]\nMeasure of cell viability is critical in the cell-base assay. Analysis of cell viability is necessary for the characterization of cell responses to cytotoxic drugs and environmental stress. A RealTime-Glo MT Cell Viability Assay to monitor cell viability in real time of continues cell culture during 40 hours of compound treatment was used to screen Tox21 10K library compounds in HepG2 cells. The RealTime-Glo MT Cell Viability Assay is a nonlytic, homogeneous, bioluminescent method to measure cell viability in real time using a simple, plate-based method. The assay involves adding NanoLuc luciferase and a cell-permeant prosubstrate to cells in culture. Viable cells reduce the proprietary prosubstrate to generate a substrate for NanoLuc luciferase. This substrate diffuses from cells into the surrounding culture medium, where it is rapidly used by the NanoLuc Enzyme to produce a luminescent signal. The signal correlates with the number of viable cells, making the assay well suited for cytotoxicity studies.\nTox21 Assay Protocol Summary:\nThe mixture of HepG2 cell suspension and reagents were dispensed at 600cells/6 ul/well in 1536-well tissue culture treated black solid bottom plates using a Multidrop dispenser. After the assay plates were incubated at a 37 C/5% CO2 incubator for 5 hours, 23 nL of compounds dissolved in DMSO, positive and negative controls was transferred to the assay plate by a pintool work station. The plates were incubated at 37 C for 40 hours. The luminescence intensity were measured at 0h, 8h, 16h, 24h, 32h and 40h time points using ViewLux plate reader during compound treatment.", "values": [{"smiles": "CCc1cccc(CC)c1N(COC)C(=O)CS(=O)(=O)O", "Potency": "inactive"}, {"smiles": "COc1ccc(C#N)cc1", "Potency": "inactive"}, {"smiles": "C=CC(=C)CC/C=C(\\C)CCC=C(C)C", "activity change, negative = cytotoxic": "-6.2% [at 15.8 µM] (inactive)"}, {"smiles": "C=C(C)C(=O)OCCC[Si](Cl)(Cl)Cl", "Potency": "inactive"}, {"smiles": "CC(=O)Nc1ccc(O)cc1", "Potency": "inactive"}, {"smiles": "CCC(=O)OCCc1ccccc1", "Potency": "inactive"}, {"smiles": "CO[C@H]1C=CO[C@@]2(C)Oc3c(C)c(O)c4c(O)c(cc(O)c4c3C2=O)NC(=O)/C(C)=C\\C=C/[C@H](C)[C@H](O)[C@@H](C)[C@@H](O)[C@@H](C)[C@H](OC(C)=O)[C@@H]1C", "Potency": "inactive"}, {"smiles": "CCOC(=O)CN", "Potency": "inactive"}, {"smiles": "COC(=O)[C@]1(C)CCC[C@@]2(C)[C@H]1CC=C1C=C(C(C)C)CC[C@@H]12", "Potency": "inactive"}, {"smiles": "CC[N+](CC)(CC)Cc1ccccc1", "Potency": "inactive"}, {"smiles": "O=C1C=CC(=O)N1c1ccccc1", "Potency": "11 µM (active)"}, {"smiles": "COc1cc(C=C2CCC/C(=C\\c3ccc(O)c(OC)c3)C2=O)ccc1O", "Potency": "23.9 µM (active)"}, {"smiles": "COc1ccc(-n2nc(CCC(=O)N(C)O)cc2-c2ccc(Cl)cc2)cc1", "Potency": "inactive"}, {"smiles": "C=C(C)CCCC", "Potency": "inactive"}, {"smiles": "CC(C)(C)c1n[nH]c(=O)n(N)c1=O", "Potency": "inactive"}, {"smiles": "O[C@@H](c1cc(C(F)(F)F)nc2c(C(F)(F)F)cccc12)[C@H]1CCCCN1", "Potency": "13.4 µM (active)"}, {"smiles": "CCO[Si](C)(C)OCC", "Potency": "inactive"}, {"smiles": "CCCCCCCCC(C)=O", "Potency": "inactive"}, {"smiles": "CC(=O)c1ccccc1N", "Potency": "inactive"}, {"smiles": "CSc1ccc2c(c1)N(CCC1CCCCN1C)c1ccccc1S2", "note": "(stereo not given)", "Potency": "30.8 µM (active)"}, {"smiles": "CC1(C)C(=O)N(CO)C(=O)N1CO", "Potency": "inactive"}, {"smiles": "CCN(CC)c1cccc(C)c1", "Potency": "inactive"}, {"smiles": "CN1[C@@H]2CC[C@H]1CC(OC(=O)C(CO)c1ccccc1)C2", "note": "(stereo not given in full)", "Potency": "inactive"}, {"smiles": "c1ccc(Sc2ccccc2)cc1", "Potency": "inactive"}, {"smiles": "CNC(=S)NN", "Potency": "inactive"}, {"smiles": "CO[Si](CCC1CCC2OC2C1)(OC)OC", "note": "(stereo not given)", "Potency": "inactive"}, {"smiles": "N#CSCSc1nc2ccccc2s1", "Potency": "24.5 µM (active)"}, {"smiles": "C=CC(=O)OCC(O)COc1ccccc1", "note": "(stereo not given)", "Potency": "inactive"}, {"smiles": "CCc1ccc(C)nc1", "Potency": "inactive"}, {"smiles": "C/C=C/C(=O)Oc1c(CCCCCC(C)C)cc([N+](=O)[O-])cc1[N+](=O)[O-]", "Potency": "43.6 µM (active)"}, {"smiles": "Cc1ccc(-n2[nH]c(C)c(N=Nc3cccc(-c4cccc(C(=O)O)c4)c3O)c2=O)cc1C", "Potency": "inactive"}, {"smiles": "ClC/C=C\\CCl", "Potency": "inactive"}, {"smiles": "CCOC(=O)COc1ccc(C)cc1", "Potency": "inactive"}, {"smiles": "CCCC(=O)OCC(COC(=O)CCC)OC(=O)CCC", "Potency": "inactive"}, {"smiles": "C/C=C/CO", "Potency": "inactive"}, {"smiles": "O=C(O)CCn1c2c(c3ccccc31)C[C@H](NS(=O)(=O)c1ccc(F)cc1)CC2", "Potency": "inactive"}, {"smiles": "NC(=O)c1nc(-c2cccc(-c3cc(F)ccc3OCC(F)(F)C(F)(F)F)c2)n[nH]1", "Potency": "inactive"}, {"smiles": "Nc1cc(Cl)c([N+](=O)[O-])cc1O", "Potency": "inactive"}, {"smiles": "Cc1cc(C)c(C=O)c(C)c1", "Potency": "inactive"}, {"smiles": "COC(=O)NCCC[Si](OC)(OC)OC", "Potency": "inactive"}]}]}
